Reference: PubChem BioAssay
Active and inactive are the calls of the source.

How the values were obtained:
[1] = system: Plasmodium falciparum Sir2 (PF13_0152, Sir2A); assay: pfSir2 binders on small-molecule microarrays, primary screen, biochemical, small-molecule microarray, 635 nm fluorescence (AID 1098); conditions: small-molecule microarray binding, fluorescence 635 nm; higher = more signal;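 also: score merges spot fluorescence intensity with its signal-to-noise ratio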
[2] = small-molecule microarray binders of probe aDKK1, primary screen, biochemical, biotinylated probe, 635/667 nm fluorescence (AID 1099); conditions: higher = more signal;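 also: score merges 667nm spot fluorescence with signal to noise across triplicate slides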
[3] = small-molecule microarray binders of probe aCHRDL2, primary screen, biochemical, biotinylated probe, 635/667 nm fluorescence (AID 1100); conditions: higher = more signal
[4] = splicing luciferase reporter signal modulators, primary screen, spliceosome inhibition project, cell-based, HEK293, splice +/- reporter (AID 1101); conditions: luminescence, 24 h, higher = more signal, called active from +8 up or from −8 down;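 also: HEK293 cells carrying a splicing-competent luciferase reporter gene; test concentration not given here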
[5] = biological target: Fibroblast growth factor 10 (Homo sapiens) (UniProt O15520); assay: FGF10 binders on small-molecule microarrays, primary screen, biochemical, small-molecule microarray, 635 nm fluorescence (AID 1102); conditions: FGF10 binding, fluorescence 635 nm, higher = more signal
[6] = system: glycogen synthase kinase-3 (GSK3A per assay name; protocol says GSK3B); assay: GSK3 binders on small-molecule microarrays, primary screen, biochemical, small-molecule microarray, 635 nm fluorescence, GSK3A (AID 1103); conditions: small-molecule microarray binding, fluorescence 635 nm; higher = more signal; also: the record names both GSK3A and GSK3B
[7] = biological target: Epidermal growth factor receptor (Homo sapiens) (UniProt P00533); assay: EGFR binders on small-molecule microarrays, primary screen, biochemical, small-molecule microarray, 635 nm fluorescence (AID 1104); conditions: EGFR binding, higher = more signal;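 also: score merges 667 nm emission intensity with spot signal to noise over triplicate slides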
[8] = biological target: Follistatin-related protein 3 (Homo sapiens) (UniProt O95633); assay: FSTL3 binders on small-molecule microarrays, primary screen, biochemical, small-molecule microarray, 635 nm fluorescence (AID 1105); conditions: FSTL3 binding, higher = more signal;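 also: score merges emission near 667 nm and signal to noise per printed spot across three slides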
[9] = biological target: Dickkopf-related protein 1 (Homo sapiens) (UniProt O94907); assay: DKK1 binders on small-molecule microarrays, primary screen, biochemical, small-molecule microarray, 635 nm fluorescence scan (AID 1106); conditions: DKK1 binding, higher = more signal;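 also: score merges emission near 667 nm with signal to noise over three replicate slides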
[10] = system: Inhibin beta A chain (activin A); assay: INHBA (activin A) binders on microarrays, primary screen, biochemical, small-molecule microarray, 635 nm fluorescence scan (AID 1107); conditions: small-molecule microarray binding, higher = more signal;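 also: mouse activin A protein probed at 4.33 µg/mL on printed slides; score merges bound-protein fluorescence near 667 nm with spot signal-to-noise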
[11] = system: Human papillomavirus type 1a protein E7 (residues 44-93); assay: HPV1a E7 fragment binders on microarrays, primary screen, biochemical, small-molecule microarray, residues 44-93, 635 nm fluorescence (AID 1108); conditions: small-molecule microarray binding, fluorescence 635 nm; higher = more signal;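 also: E7 fragment applied at 1 µg/mL in TBST for 1 h at 4 C; score combines spot fluorescence with its signal to noise ratio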
[12] = modulators of HCV replicon luciferase signal, primary screen, HCV replication inhibitor project, Huh7 cells, luciferase reporter (AID 1109); conditions: 48 h, higher = more signal;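 also: huh7 hepatoma cells harbouring a luciferase neomycin HCV replicon reporter; luciferase luminescence as measure of HCV replicon replication; test concentration not given here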
[13] = biological target: Left-right determination factor 2 (Homo sapiens) (UniProt O00292); assay: LEFTY2 binders on small-molecule microarrays, primary screen, biochemical, small-molecule microarray, 635 nm fluorescence scan (AID 1110); conditions: LEFTY2 binding, higher = more signal
[14] = biological target: Calmodulin-1 (Homo sapiens) (UniProt P0DP23); assay: CALM1 binders on microarrays, EGTA buffer, profiling panel, biochemical, small-molecule microarray, Cy5-labelled CALM1 (AID 1111); conditions: Cy5-CALM1 binding fluorescence, higher = more signal;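 also: labelled calmodulin applied in Tris saline Tween buffer holding calcium plus EGTA and DTT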
[15] = biological target: Calmodulin-1 (Homo sapiens) (UniProt P0DP23); assay: calcium-bound CALM1 binders on microarrays, profiling panel, artefact control for SMM control-protein annotation, biochemical, small-molecule microarray, Cy5-labelled CALM1, plus calcium (AID 1112); conditions: Cy5-CALM1 binding fluorescence, higher = more signal;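 also: score merges spot fluorescence with signal to noise from triplicate slides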
[16] = small-molecule microarray binders of probe aWnt5a, primary screen, biochemical, biotinylated probe, 635/667 nm fluorescence (AID 1113); conditions: higher = more signal;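 also: score merges 667 nm fluorescence intensity with signal-to-noise per printed feature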
[17] = small-molecule microarray binders of probe aShh, primary screen, biochemical, biotinylated probe, 635/667 nm fluorescence (AID 1114); conditions: higher = more signal;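 also: probe is biotin-labelled aShh protein from a stem cell growth factor screen; measures binding of labelled protein to compounds printed on the slide; score merges feature fluorescence at 667 nm with signal-to-noise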
[18] = small-molecule microarray binders of probe aNog, primary screen, biochemical, biotinylated probe, 635/667 nm fluorescence (AID 1115); conditions: higher = more signal;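 also: probe is biotinylated aNog protein used at 0.15 µg/mL for 1 h at 4 C; z-score combines 667 nm fluorescence of each spot with its signal to noise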
[19] = biological target: Torsin-1A-interacting protein 1 (Homo sapiens) (UniProt Q5JTV8); assay: LAP1 binders from COS7 cell lysate, primary screen, small-molecule microarray, 635/667 nm fluorescence (AID 1116); conditions: COS7-hLAP1 lysate binding, 635 nm fluorescence, higher = more signal
[20] = biological target: Alpha-bungarotoxin (Bungarus multicinctus) (UniProt P60615); assay: alpha-bungarotoxin binders on microarray, profiling panel, artefact control for SMM control protein annotation, biochemical, small-molecule microarray, Alexa647 label, 635/667 nm fluorescence (AID 1117); conditions: alpha-BTX-A647 binding fluorescence, higher = more signal
Sequence of Alpha-bungarotoxin (Bungarus multicinctus) (P60615 whole entry, looked up): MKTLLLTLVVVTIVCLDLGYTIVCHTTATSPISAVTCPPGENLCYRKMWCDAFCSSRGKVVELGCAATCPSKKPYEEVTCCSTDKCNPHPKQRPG

Sequence of Dickkopf-related protein 1 (Homo sapiens) (O94907 whole entry, looked up): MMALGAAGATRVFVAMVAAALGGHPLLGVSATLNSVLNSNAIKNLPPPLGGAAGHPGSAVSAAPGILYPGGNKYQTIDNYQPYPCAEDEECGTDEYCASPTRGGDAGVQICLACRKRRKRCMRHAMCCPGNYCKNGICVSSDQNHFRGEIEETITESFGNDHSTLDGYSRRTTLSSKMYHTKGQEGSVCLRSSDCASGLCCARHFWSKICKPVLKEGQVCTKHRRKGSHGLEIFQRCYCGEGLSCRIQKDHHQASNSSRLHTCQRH
Sequence of Fibroblast growth factor 10 (Homo sapiens) (O15520 whole entry, looked up): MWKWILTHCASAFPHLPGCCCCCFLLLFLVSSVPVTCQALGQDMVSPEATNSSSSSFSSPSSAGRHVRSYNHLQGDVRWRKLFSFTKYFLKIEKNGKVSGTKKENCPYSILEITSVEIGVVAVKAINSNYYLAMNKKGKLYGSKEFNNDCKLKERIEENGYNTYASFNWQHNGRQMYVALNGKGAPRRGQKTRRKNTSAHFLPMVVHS
Sequence of Left-right determination factor 2 (Homo sapiens) (O00292 whole entry, looked up): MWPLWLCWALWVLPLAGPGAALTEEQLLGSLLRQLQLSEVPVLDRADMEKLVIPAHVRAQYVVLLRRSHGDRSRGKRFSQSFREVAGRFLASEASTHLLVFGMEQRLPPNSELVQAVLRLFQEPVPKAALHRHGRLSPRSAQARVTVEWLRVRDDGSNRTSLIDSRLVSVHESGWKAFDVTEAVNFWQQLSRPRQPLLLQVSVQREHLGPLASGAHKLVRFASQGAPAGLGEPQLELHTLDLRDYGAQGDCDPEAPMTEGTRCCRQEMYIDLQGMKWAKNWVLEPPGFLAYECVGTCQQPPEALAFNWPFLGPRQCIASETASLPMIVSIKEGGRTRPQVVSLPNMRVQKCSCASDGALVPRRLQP
Sequence of Follistatin-related protein 3 (Homo sapiens) (O95633 whole entry, looked up): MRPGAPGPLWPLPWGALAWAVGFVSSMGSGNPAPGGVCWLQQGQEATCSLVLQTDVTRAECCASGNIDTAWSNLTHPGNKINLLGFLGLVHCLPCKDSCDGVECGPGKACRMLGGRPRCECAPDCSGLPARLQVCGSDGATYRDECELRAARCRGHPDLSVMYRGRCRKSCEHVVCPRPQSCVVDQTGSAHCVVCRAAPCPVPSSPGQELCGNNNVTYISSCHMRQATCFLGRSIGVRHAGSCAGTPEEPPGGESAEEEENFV
Sequence of Torsin-1A-interacting protein 1 (Homo sapiens) (Q5JTV8 whole entry, looked up): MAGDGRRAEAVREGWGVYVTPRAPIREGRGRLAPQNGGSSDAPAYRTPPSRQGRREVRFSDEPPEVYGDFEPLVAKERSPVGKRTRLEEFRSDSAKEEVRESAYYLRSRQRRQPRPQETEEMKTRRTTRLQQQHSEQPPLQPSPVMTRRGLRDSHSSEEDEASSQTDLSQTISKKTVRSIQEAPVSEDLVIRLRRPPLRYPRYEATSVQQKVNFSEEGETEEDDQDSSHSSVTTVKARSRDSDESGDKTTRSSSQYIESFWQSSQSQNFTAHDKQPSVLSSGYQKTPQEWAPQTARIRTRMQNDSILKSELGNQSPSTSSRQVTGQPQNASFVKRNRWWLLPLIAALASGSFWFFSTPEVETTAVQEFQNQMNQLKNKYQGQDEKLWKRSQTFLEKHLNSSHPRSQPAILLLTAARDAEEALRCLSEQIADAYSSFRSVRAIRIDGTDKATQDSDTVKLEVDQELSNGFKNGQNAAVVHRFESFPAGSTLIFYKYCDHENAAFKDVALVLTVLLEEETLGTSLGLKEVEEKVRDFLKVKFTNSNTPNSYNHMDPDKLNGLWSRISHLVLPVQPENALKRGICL
Sequence of Epidermal growth factor receptor (Homo sapiens) (P00533 whole entry, looked up): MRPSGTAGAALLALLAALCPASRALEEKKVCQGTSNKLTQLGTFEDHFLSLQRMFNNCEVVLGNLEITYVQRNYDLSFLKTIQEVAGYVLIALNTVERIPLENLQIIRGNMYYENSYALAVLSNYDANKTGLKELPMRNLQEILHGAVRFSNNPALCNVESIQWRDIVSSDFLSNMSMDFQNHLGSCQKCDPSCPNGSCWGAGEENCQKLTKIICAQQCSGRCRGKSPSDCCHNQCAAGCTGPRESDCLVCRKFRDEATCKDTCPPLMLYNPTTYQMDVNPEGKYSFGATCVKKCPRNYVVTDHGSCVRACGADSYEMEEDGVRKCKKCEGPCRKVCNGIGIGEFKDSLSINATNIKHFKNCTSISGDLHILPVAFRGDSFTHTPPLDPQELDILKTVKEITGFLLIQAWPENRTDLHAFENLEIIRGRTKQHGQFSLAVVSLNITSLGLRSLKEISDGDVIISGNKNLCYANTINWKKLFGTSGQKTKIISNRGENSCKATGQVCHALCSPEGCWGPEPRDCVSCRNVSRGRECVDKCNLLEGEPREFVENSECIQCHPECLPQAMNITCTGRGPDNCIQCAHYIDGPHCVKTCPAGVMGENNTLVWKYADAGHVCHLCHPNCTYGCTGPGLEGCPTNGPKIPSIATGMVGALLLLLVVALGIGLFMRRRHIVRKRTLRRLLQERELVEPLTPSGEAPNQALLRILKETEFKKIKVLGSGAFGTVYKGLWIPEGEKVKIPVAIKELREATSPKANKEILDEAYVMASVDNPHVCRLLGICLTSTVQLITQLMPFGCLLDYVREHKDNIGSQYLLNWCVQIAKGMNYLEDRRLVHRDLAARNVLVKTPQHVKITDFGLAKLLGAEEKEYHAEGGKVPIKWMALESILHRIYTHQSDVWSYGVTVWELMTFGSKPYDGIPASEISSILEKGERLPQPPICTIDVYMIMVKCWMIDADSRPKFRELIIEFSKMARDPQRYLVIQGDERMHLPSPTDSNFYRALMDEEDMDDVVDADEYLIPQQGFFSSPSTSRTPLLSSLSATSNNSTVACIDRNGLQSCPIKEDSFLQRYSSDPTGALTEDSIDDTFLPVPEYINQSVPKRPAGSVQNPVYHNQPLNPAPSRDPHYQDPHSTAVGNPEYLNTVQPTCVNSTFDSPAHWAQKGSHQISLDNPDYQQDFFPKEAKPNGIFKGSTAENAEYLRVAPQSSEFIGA

Structure (SMILES) | composite z-score [1] | composite z-score [2] | composite z-score [3] | z-score [4] | composite z-score [5] | composite z-score [6] | composite z-score [7] | composite z-score [8] | composite z-score [9] | composite z-score [10] | composite z-score [11] | z-score [12] | composite z-score [13] | composite z-score [14] | composite z-score [15] | composite z-score [16] | composite z-score [17] | composite z-score [18] | composite z-score [19] | composite z-score [20]
CC(=O)NCCCC[C@@H]1NC(=O)[C@H]2C[C@@H](C(=O)NCCCCCC[N+](C)(C)C)[C@@H](c3cccc(OCCO)c3)N2C1=O | 1.44 | -0.104 | -0.207 | -1.6 (inactive) | 1.17 | 0.917 | 0.848 | 1.58 | 1.85 | 0.695 | 1.1 | -0.0914 | 1.02 | 0.0227 | -0.34 | -0.0792 | -0.0709 | 0.019 | 0.595 | 2.04
C[C@]1(C(=O)NCc2ccccc2)c2ccccc2C(=O)N(Cc2cc(F)cc(C(F)(F)F)c2)[C@H]1c1ccc(CO)cc1 | 0.876 | 0.214 | 0.637 | -0.102 (inactive) | -0.384 | -0.422 | -0.505 | -1.45 | -1.21 | -0.185 | 0.376 | -0.44 | -1.57 | -0.595 | 0.173 | -0.0685 | 0.0469 | -0.427 | -0.168 | 0.0471
COC(=O)[C@@]1(Cc2ccc(F)cc2)[C@H]2c3cc(C(=O)N(C)C)n(CCc4ccccn4)c3C[C@H]2CN1C(=O)c1ccccc1 | 0.219 | 0.849 | 0.312 | -3.62 (inactive) | 0.355 | 1.36 | 0.472 | 0.869 | 0.41 | 0.403 | 1.39 | -0.72 | 0.384 | -0.012 | -0.47 | 1.12 | -0.394 | 0.796 | 0.468 | 0.292
CO[C@H]1O[C@H](CO)[C@@H](OC(=O)Nc2ccc3c(c2)OCO3)[C@H](OC(=O)Nc2ccccc2)[C@H]1OC(=O)Nc1ccccc1 | 1.48 | 0.132 | 0.398 | 1.89 (inactive) | 0.892 | 1.29 | -0.0701 | 0.848 | 0.295 | 0.395 | 1.5 | -3.44 | 0.0544 | 1.36 | -0.905 | -0.0519 | 0.275 | 0.909 | 1.47 | 1.74
CC(C)C[C@@H]1NC(=O)[C@H]2C[C@@H](C(=O)NCCCCCNC(=O)CS)[C@@H](c3cccc(OCCO)c3)N2C1=O | 1.52 | -0.0356 | -0.003 | 0.684 (inactive) | 1.03 | 1.32 | 1.08 | 1.36 | 1.44 | 1.25 | 1.38 | -0.265 | 1.25 | 0.193 | -0.364 | -0.194 | -0.358 | -0.0428 | 0.698 | 0.812
CC(C)OC(=O)CC(=O)CC(O)c1ccc(C#N)cc1 (stereo not given) | -0.165 | 0.715 | 1.23 | -1.74 (inactive) | 0.169 | 0.148 | -0.361 | 0.078 | -0.997 | 0.891 | 0.443 | -0.259 | -0.461 | -1.49 | -1.46 | -0.0405 | -0.156 | -0.397 | 1.67 | 1.75
Cc1ccc(S[C@]2(C(=O)NCc3ccccc3)CC(=O)N(Cc3ccccc3Cl)[C@@H]2c2ccc(CO)cc2I)cc1 | 0.49 | 0.302 | 1.13 | -1.6 (inactive) | -0.761 | -0.528 | -1.17 | -0.689 | -1.22 | 0.962 | -0.173 | -1.74 | -2.11 | -0.162 | 0.137 | -0.124 | -0.426 | -0.581 | 0.0931 | 1.7
COC(=O)c1ccc(C(O)C2C=CC3C(=O)N(C)C(=O)C3N2NC(=O)OC(C)(C)C)o1 (stereo not given) | 0.66 | 0.49 | 0.266 | 1.26 (inactive) | 0.558 | 0.483 | 0.557 | 0.622 | -0.0526 | 0.399 | 0.703 | -0.104 | 0.432 | 0.81 | -0.493 | 0.112 | -0.0904 | 0.672 | 2.02 | 0.977
COCC1=C2[C@@H](CCc3ccccc3)OB(O)C[C@@H]2[C@@H]2C(=O)N(Cc3ccccc3)C(=O)[C@@H]2C1 | 0.174 | -0.143 | -0.188 | 0.161 (inactive) | 0.628 | 0.197 | 0.388 | 0.191 | 0.249 | 0.728 | -0.0734 | -0.895 | 0.0192 | -0.222 | -0.112 | -0.0242 | -0.214 | 0.362 | -0.448 | 1.19
CC(C)CNC(=O)[C@@]1(c2ccc([N+](=O)[O-])cc2)CC(=O)N(CC23CC4CC(CC(C4)C2)C3)[C@@H]1c1ccc(CO)cc1 | 0.947 | 0.0324 | 0.555 | -2.11 (inactive) | 1.24 | 0.715 | 0.283 | 0.58 | 0.127 | 0.328 | 1.07 | -2.62 | -0.15 | -0.367 | 0.113 | 0.0215 | -0.0709 | 1.23 | 1.96 | 0.438
C=CCNC(=O)[C@@H]1[C@H]2C(=O)O[C@H](c3ccccc3)[C@H](c3ccccc3)N2[C@H](c2ccc(OCCO)cc2)[C@@]12C(=O)Nc1ccccc12 | 1.06 | 0.454 | -0.0808 | -0.0935 (inactive) | 0.772 | 0.839 | 0.254 | 0.774 | 0.228 | 0.344 | 1.39 | -1.72 | 0.302 | 0.705 | -0.495 | -0.0179 | 0.0469 | -0.543 | 1.55 | 1.05
